Laboratory results taken from PubChem BioAssay AID651568 (National Center for Advancing Translational Sciences (NCATS), 2012).
Among all 1,200 compounds or so, about 55 (5%) were called active. Inconclusive results (about 15%) are left out. Calls come from the whole dose curve; as a rule, active = well fitted inhibition curve with a large enough effect; inconclusive = small, poorly fitted or top-dose-only effect; inactive = no such curve, though single readings can be large or run the other way. What follows is part of a selection rich in actives, with near analogues and random picks from the rest.

Test: qHTS Assay to Find Inhibitors of Chronic Active B-Cell Receptor Signaling: Hit Validation in Renilla Reporter Assay; note: nearly all actives have a fitted effect of over 70% in size
Settings: TMD8 IkB-Renilla luciferase reporter, NF-kB signaling; series mostly up to 57.5 µM; activity change, negative = inhibition: at the top concentration
Excerpt: Diffuse large B-cell lymphoma (DLBCL) is the most common category of non-Hodgkin lymphoma, with ~20,000 new cases per year in the United States. DLBCL should be regarded as a collection of different neoplasms. Microarray gene expression analysis has defined two principal types of DLBCL, named for their similarity to normal B cell stages or activation states: a germinal center B-cell (GCB) type, and an activated B-cell (ABC) type. In ABC-DLBCL, a constitutive high-level activity of the NF-kappaB family of transcription factors has been observed (1) and NF-kappaB target genes are more highly expressed in ABC primary tumors than in GCB tumors. Functional studies have shown a constitutive high-level activity of the IkappaB (inhibitor of kappa-B) kinase (IKK) complex. […] Further analysis of DLBCL primary tumors for NF-kappaB target gene expression imply that although CARD11 is required for constitutive IKK activity in all ABC-DLBCL lines, mutations in CARD11 may be the root cause of IKK activation only in lines or tumors with such mutations. In other words, CARD11 mutations may explain NF-kappaB activation in only 10% of ABC-DLBCL cases. […] This process has been termed 'chronic active BCR signaling' (CABS). The goal of this screen is to find small-molecule inhibitors of the CABS pathway found in ABC-DLBCL lines using a cell-based assay that measures IkappaBalpa stability, which has already been extensively validated in the OCI-Ly3 line (PubChem AID:445; REF: 4). […] Hits from the primary screen were tested in this orthogonal secondary assay. NIH Molecular Libraries Probe Production Network [MLPCN] NIH Chemical Genomics Center [NCGC] MLPCN Grant: R03 DA031086 PI Name: Dr. R. Eric Davis
The IkB-Photinus/Renilla reporter assay differs from the primary assay in that the reporters are constitutively expressed, and based on luciferases that are different from the click beetle luciferases and each other. These differences should help to eliminate artifactual sources of activity specific to the primary assay. This assay uses the Dual-Glo substrate from Promega; extensively validated in a 96-well format, it could be converted to a smaller-well format. All lines needed for the IkB-Photinus/Renilla assay have already been prepared and extensively validated
% is set by controls: 0 for no effect and ±100 for the full control effect; potency is the fitted concentration of half-maximal effect.

Row | Compound | Potency | activity change, negative = inhibition
1 | CCOC(=O)C1CCN(C(=O)CSc2cc(=O)n(CC)c3ccccc23)CC1 | – | 4.83% (inactive)
2 | COc1ccc(-c2cnnn2-c2ccc(NC(=O)c3ccc(S(=O)(=O)N4CCCCC4)cc3)cc2)cc1OC | – | 9.05% (inactive)
3 | CCSc1nc(-c2ccccc2)nc(C(Cl)Cl)n1 | 2.69 µM (active) | –
4 | CCOC(=O)C1=C(C)NC(C)=C(C(=O)OCC)C1/C=C/c1ccccc1 | – | 12.9% (inactive)
5 | CCOC(=O)c1c(C)n(C)c2ccc(OC)c(NC(=O)CN3CCC4(CC3)OCCO4)c12 | – | 0.686% (inactive)
6 | CCOC(=O)C(C)Oc1cccc2c(=O)n(CC(=O)NCc3ccccc3)ccc12 (stereo not drawn) | – | -22.1% (inactive)
7 | NC(=O)c1c(NC(=O)CSc2nc(N)cc(=O)[nH]2)sc2c1CCCC2 | – | -13.8% (inactive)
8 | COc1ccccc1-c1noc(CSc2nc(N)cc(=O)[nH]2)n1 | – | -1.85% (inactive)
9 | Cc1ccc(C(=O)c2cc([N+](=O)[O-])ccc2N2CCCCC2)cc1C | – | 1.06% (inactive)
10 | Cc1nc(NC(=O)c2cnccn2)ccc1Br | – | -7.88% (inactive)
11 | Nc1cc(=O)[nH]c(SCC(=O)Nc2cc(Cl)cc(Cl)c2)n1 | – | 19% (inactive)
12 | COc1ccc(C(=O)NN(C)c2nc(C(F)(F)F)nc3ccccc23)cc1 | – | -4.63% (inactive)
13 | Cc1ccc(C(=O)c2cc([N+](=O)[O-])ccc2N2CCCCC2)c(C)c1 | – | -15.6% (inactive)
14 | Cc1ccc(/C=N/NC(=O)c2cc(-c3ccncc3)nc3ccccc23)o1 | – | 1.04% (inactive)
15 | COc1ccc(S(=O)(=O)N2CCOCC2)cc1NC(=O)/C=C/c1ccc(F)cc1 | – | 2.91% (inactive)
16 | COc1ccc(N(C(=O)c2ccccc2C)S(=O)(=O)c2cccs2)cc1 | – | 12.6% (inactive)
17 | CCOc1ncccc1C(=O)N1CCN(c2cc(Cl)ccc2C)CC1 | – | -5.04% (inactive)
18 | Cc1cc(Cl)n2c(nc3cc(F)c(F)cc32)c1C#N | 1.69 µM (active) | –
19 | COC(=O)C1=C(C)NC(C)=C(C(=O)OC)C1/C=C/c1ccccc1 | – | 22.2% (inactive)
20 | O=S1(=O)C=C(Sc2nc3cc(Cl)ccc3o2)c2ccccc21 | 8.49 µM (active) | –
21 | COc1ccc2cc(C3c4cc(OC)c(OC)cc4CCN3C(=O)c3ccco3)c(=O)[nH]c2c1 (stereo not drawn) | – | 0.254% (inactive)
22 | COCCn1c(-c2cccc([N+](=O)[O-])c2)nc2c1c(=O)[nH]c(=O)n2Cc1ccccc1 | – | -17.5% (inactive)
23 | O=C(Oc1ccc2ccc(OC(=O)N3CCOCC3)cc2c1)N1CCOCC1 | – | 5.12% (inactive)
24 | O=C(COc1ccccc1-c1ccccc1)N/N=C/c1cccc2ccccc12 | – | -0.961% (inactive)
25 | Cc1ccc(C(=O)c2cc([N+](=O)[O-])ccc2N2CCCCC2)cc1 | – | 0.979% (inactive)
26 | COc1cccc(/C=N/Nc2nc(Nc3ccccc3)nc(-n3nc(C)cc3C)n2)c1O | – | -13.7% (inactive)
27 | O=C(/C=C/c1ccc(O)cc1)c1ccc(O)cc1O | 10.7 µM (active) | –

Row | Compound | Potency | activity change, negative = inhibition
28 | COc1ccc(NC(=S)N/N=C/c2ccc(F)cc2)cc1OC | – | 2.21% (inactive)
29 | O=C(Oc1c(Cl)cc(Cl)c2cccnc12)c1ccco1 | 12 µM (active) | –
30 | COc1cc2c(cc1OC)-c1cc(Nc3ccc(C)cc3)nc(=O)n1CC2 | – | -18.8% (inactive)
31 | Cn1c(=O)n(Cc2ccccc2Cl)c2ccccc21 | – | 7.35% (inactive)
32 | S=c1[nH]nc(-c2ccco2)n1/N=C/C(Cl)=C/c1ccccc1 | 26.9 µM (active) | –
33 | O=c1cc(-c2ccccc2)[nH]c2ccccc12 | – | 1.97% (inactive)
34 | O=Cc1ccccc1OCCOc1ccccc1C=O | 12 µM (active) | –
35 | CC(=O)Nc1cc(N=Cc2ccc(O)cc2O)c(Cl)cc1Cl | 12 µM (active) | –
36 | O=C(/C=C\c1ccco1)Nc1cc([N+](=O)[O-])ccc1F | – | -0.37% (inactive)
37 | CCOC(=O)c1[nH]c(C)c(C(=O)c2cc(F)ccc2F)c1C | – | -10.3% (inactive)
38 | CCc1ccc(CCC(=O)Nc2ncc(Cc3ccccc3Cl)s2)o1 | – | -12.8% (inactive)
39 | C/C(=N\NC(=O)c1c([N+](=O)[O-])c(C)nn1C)c1ccc(NC(=O)C2CCCC2)cc1 | – | 5.23% (inactive)
40 | Cn1c(=O)[nH]c(=O)c2c1nc(SCC(N)=O)n2Cc1cccc(Br)c1 | – | 3.59% (inactive)
41 | CCCc1nc([N+](=O)[O-])c(S(=O)(=O)c2ccccc2)n1CC(C)C | 30.1 µM (active) | –
42 | Cc1ccccc1C(=O)Oc1ccc2ccc(O)cc2c1 | – | 1.03% (inactive)
43 | O=C(/C=C/c1cccs1)c1cc(Br)ccc1OC(=O)N1CCOCC1 | 26.9 µM (active) | –
44 | Cc1cc(Cl)n2c(nc3ccccc32)c1C#N | 1.9 µM (active) | –
45 | C#C[C@]1(O)CC[C@H]2[C@@H]3CCc4cc(O)ccc4[C@H]3CC[C@@]21C | – | -9.49% (inactive)
46 | CC[C@]12c3[nH]c4cc(CCC(=O)N(C)C)ccc4c3CCN1C(=O)[C@@H](CC(=O)NCCCN(C)C)C[C@@H]2C(=O)N1CCN(C(=O)c2ccco2)CC1 | – | -12.6% (inactive)
47 | COc1ccc(/C=C/c2ccncc2)cc1OC | – | 1.23% (inactive)
48 | CCc1ccc(NC(=O)C(C)OC(=O)/C=C/c2ccc(O)c(OC)c2)cc1 (stereo not drawn) | – | -16.3% (inactive)
49 | COc1ccc(S(=O)(=O)Nc2cc3c(C(C)=O)c(C)oc3c3ccccc23)cc1 | – | 24.7% (inactive)
50 | COc1ccc(/C=N\NC(=O)c2ccccc2F)cc1COc1ccc(F)cc1F | – | -2% (inactive)
51 | CCOc1cc(/C=C2\CN(C)C/C(=C\c3ccc(O)c(OCC)c3)C2=O)ccc1O | 5.36 µM (active) | –
52 | Cc1ccc(C(=O)c2cc([N+](=O)[O-])ccc2N2CCOCC2)c(C)c1 | – | -2.34% (inactive)
53 | CCOC(=O)c1[nH]c2c(c1C)C(=O)CC(c1ccc(F)cc1)C2 (stereo not drawn) | – | 8.44% (inactive)
